Assay results taken from PubChem BioAssay AID1347046 (National Center for Advancing Translational Sciences (NCATS), 2019).
Screen size: about 1,400 compounds; about 940 (67%) were called active. About 27% were inconclusive and are not listed. Calls follow the shape of the full dose curve. The set was probably picked from earlier hits. The list is a sample of the results.

Molecular target: Atrial natriuretic peptide receptor 2 (Homo sapiens) (UniProt P20594)
Experiment: Natriuretic polypeptide receptor (hNpr2) antagonism - Subtype selectivity assay; also: nearly all actives have a fitted effect of over 70% in size
Details: HEK293 hNpr2 GloSensor cGMP luminescence, CNP-stimulated; series mostly up to 57.6 µM
Procedure: F. Fan, B. F. Binkowski, B. L. Butler, P. F. Stecha, M. K. Lewis, K. V. Wood, Novel genetically encoded biosensors using firefly luciferase. ACS Chem Biol 3, 346-351 (2008).
PROTOCOL TABLE (as described by Inglese J, Shamu CE and Guy RK. 2007) SEQUENCE No. (e.g., 1, 2, 3, etc.); PARAMETER (e.g., Cells, Incubation, Reagent, etc.); VALUE and DESCRIPTION. 1. Cells. Seed 1500 HEK293 cGMP-sensor cells expressing hNpr2 per well in 4uL into Greiner 1536-well white/solid bottom high base, TC plates. 2. Incubation. Incubate plated cells at 37C in 5% CO2, 95% RH overnight. 3. Reagent. Add 1uL per well GloSensor reagent from Promega (2% final concentration) or CO2 independent media vehicle control to respective columns of Greiner 1536-well plates. 4. Incubation. Incubate plated cells at ambient temperature for 2 h., protect from light. 5. Compounds. Library compounds and DMSO vehicle control added at 23nL per well, transferred by Pin Tool. 6. Incubation. Incubate plated cells for 30 min. at ambient temperature, protect from light. 7. Detector. GloSensor baseline pre-read luminescence measured using CCD-based camera (Viewlux). 8. Compound. Add 1uL of hNppC peptide to 1 nM final concentration to stimulate hNpr2 or CO2 independent media as vehicle control. 9. Incubation. Incubate treated cells at ambient temperature for 20 min., protect from light. 10. Detector. GloSensor post-hNppC luminescence measured using CCD-based camera (Viewlux). NOTES (numbers refer to Sequence numbers above) 1. HEK293 cells expressing hNpr2 and GIP/pGS-40F were grown to 85-95% confluence (48-72 h) in T175 culture flasks (CO2 independent media supplemented with 10% FBS, 1% Pen/Strep antibiotics, and 1 ug/mL puromycin). Trypsinize and harvest cells from T175 culture flasks and filter through 40 um cell strainer. Cells counted with Invitrogen Countess (30,000,000 - 50,000,000 cells/flask). Cells diluted to a final concentration of 375 cells/uL in CO2 independent media and a Millipore multidrop used to dispense 1500 cells per well (4uL/well) into 13 1536-well Greiner White/Solid bottom, high base tissue-culture treated (TC) plates and one Aurora 1536-well Black/Clear bottom, low base, TC plate (for visual inspection of cell health throughout the duration of the assay). 2. Cells incubated for 24 h. at 37C in 95% RH incubator with metal lid having gas-exchange holes. 3. Prepare GloSensor Reagent (Promega): Reconstitute GloSensor luciferase substrate by adding 8.2mL Hepes buffer to 250mg substrate, mix well, protect from light and stored at -80C. Prepare a fresh 12% GloSensor solution in CO2 independent supplemented plating media (see above). Mix well and store at ambient temperature, protected from light. 1uL 12% GloSensor Luciferase Reagent added (2% final concentration) to respective columns of 13 x 1536-well Greiner plate with BioRaptr, 1uL CO2 independent plating media added to respective columns as vehicle control with BioRaptr. 4. Cells incubated for 2 h. at ambient temperature, protected from light with metal lid having gas-exchange holes. 5. 23nL of library compounds or DMSO vehicle control transferred to 13 Greiner white/solid bottom high base, TC plates in 11 interplate 1:3 titrations (see Yasgar, A. et al. 2008) with Pintool. 6. Cells incubated for 30-50 min. at ambient temperature protected from light with metal lid having gas-exchange holes. 7. Read cellular baseline GloSensor luminescence in presence of test library compounds on the ViewLux [Exposure = 10 s.; Gain = High; Speed = Slow; and Binning = 2X.] 8. hNppC peptide agonist solution prepared at 1 mM (in H2O) stock concentration. From this a working dilution was prepared at 6 nM in CO2 Independent media. 1uL of 6 nM hNppC agonist (1 nM final concentration) or CO2 Independent media vehicle control dispensed into respective columns of 13 x Greiner 1536-well white/solid bottom, tissue culture plates with BioRaptr. 9. Cells incubated for 20 min. at ambient temperature, protected from light with metal lid having gas-exchange holes. 10. […]
Potency is read from the fitted curve at half-maximal effect.

Sequence of Atrial natriuretic peptide receptor 2 (Homo sapiens) (P20594 whole entry, looked up): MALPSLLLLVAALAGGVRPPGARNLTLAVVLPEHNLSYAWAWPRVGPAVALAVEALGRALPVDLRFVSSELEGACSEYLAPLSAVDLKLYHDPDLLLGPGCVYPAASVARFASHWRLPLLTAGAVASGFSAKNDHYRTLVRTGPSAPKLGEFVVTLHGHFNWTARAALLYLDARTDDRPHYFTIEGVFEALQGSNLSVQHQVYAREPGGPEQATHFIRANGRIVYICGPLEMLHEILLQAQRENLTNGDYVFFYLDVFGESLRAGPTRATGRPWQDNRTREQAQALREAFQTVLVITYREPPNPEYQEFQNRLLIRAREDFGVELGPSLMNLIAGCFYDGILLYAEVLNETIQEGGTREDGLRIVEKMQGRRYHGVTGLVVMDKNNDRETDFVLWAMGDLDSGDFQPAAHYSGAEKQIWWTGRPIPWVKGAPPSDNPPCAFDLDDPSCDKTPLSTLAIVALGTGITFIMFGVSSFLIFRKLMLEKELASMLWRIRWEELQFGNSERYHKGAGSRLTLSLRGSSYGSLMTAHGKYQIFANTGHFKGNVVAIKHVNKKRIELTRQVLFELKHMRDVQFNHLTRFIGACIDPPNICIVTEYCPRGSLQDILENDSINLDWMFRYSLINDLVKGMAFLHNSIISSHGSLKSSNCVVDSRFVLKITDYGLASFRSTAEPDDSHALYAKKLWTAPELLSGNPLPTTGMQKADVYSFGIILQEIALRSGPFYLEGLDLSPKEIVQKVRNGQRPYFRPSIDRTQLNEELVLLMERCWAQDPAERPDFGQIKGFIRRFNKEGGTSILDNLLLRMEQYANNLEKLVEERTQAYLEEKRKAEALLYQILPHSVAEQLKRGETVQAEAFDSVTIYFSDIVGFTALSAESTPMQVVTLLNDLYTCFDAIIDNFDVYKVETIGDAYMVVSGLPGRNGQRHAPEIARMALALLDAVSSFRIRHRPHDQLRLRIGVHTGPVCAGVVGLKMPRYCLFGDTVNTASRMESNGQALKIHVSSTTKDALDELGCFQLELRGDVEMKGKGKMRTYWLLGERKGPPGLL

Potency, active:
Cc1ccc(C(=O)N2CCN(c3cc(-c4ccc(Cl)cc4)[nH]n3)CC2)c(C)c1 9.68 µM
O=C1c2cnc(-c3ccc(Cl)cc3)nc2OCCN1Cc1ccccc1 35.3 µM
Cc1ccc2c(c1)nc1n2[C@@H](CNS(=O)(=O)c2ccccc2)COC1 31.4 µM
O=C(Cc1c[nH]c2ncc(-c3ccccc3F)cc12)N1CCOCC1 15.7 µM
COc1ccc(CC(=O)N2CCC(Cc3nc(-c4ccccc4)no3)CC2)cc1OC 15.3 µM
COc1ccc(-c2noc(CC3CCN(C(=O)Cc4ccc(OC)c(OC)c4)CC3)n2)cc1 5.44 µM
CN(C)CCNC(=O)C(C)(C)Oc1nn(Cc2cccc(Cl)c2)c2ccccc12 31.4 µM
O=C(c1ccccc1)N1CCC(C(=O)N2CCC(Cc3nc(-c4ccc(F)cc4)no3)CC2)CC1 19.3 µM
COc1ccc(-c2noc(CC3CCN(C(=O)CC4CCCCC4)CC3)n2)cc1 12.2 µM
OC1(Cc2cc(-c3ccccc3)no2)CCN(c2ncncn2)CC1 8.62 µM
C1CCC(COCCc2noc(C3CNC3)n2)C1 21.7 µM
CC(C)c1cc(C(=O)N2CCC(n3cc(-c4ccccn4)nn3)CC2)n(C)n1 19.3 µM
O=C(c1ccc2cc[nH]c2c1)N1CCC2(CC1)N=C(c1ccc(Cl)cc1)NO2 21.7 µM
O=[S+]1([O-])NCC2(CCCN(Cc3ccc(C(F)(F)F)cc3)C2)Oc2ncccc21 (centres undefined) 15.3 µM
O=C(c1ccc(Cl)cc1)N1CCCC(n2cc(-c3nc(-c4ccccc4)no3)nn2)C1 (centres undefined) 21.7 µM
Cc1ccc(OCc2nc(C3CCN(C(=O)CCc4nc5ccc(Cl)cc5[nH]4)CC3)no2)cc1 24.3 µM
O=C(NCC1CC1)c1nc2c(o1)CCN(Cc1cccc(F)c1F)CC2 28 µM
Cc1nn2c(c1-c1ccccc1-c1ccccc1)N(CC1CC1)CCC2 3.14 µM
CC(C)(C)c1csc(NC(=O)c2ccc3c(c2)OCCN(C2CCC2)C3)n1 35.3 µM
O=C(c1ccccc1)N1CCNc2cnc(Nc3cccc(C(F)(F)F)c3)nc2C1 28 µM
CC1=NS(=O)(=O)N(C)C=C1C(=O)OCc1nc(-c2ccc(C)cc2)no1 13.7 µM
O=C1NCN(Cc2ccc(Cl)cc2)C12CCN(Cc1ccccc1)CC2 19.3 µM
Cc1ccc2nc(C3CCCN(Cc4ccc(C#N)cc4)C3)[nH]c(=O)c2c1 (centres undefined) 24.3 µM
O=C(c1ccc(F)cc1Cl)N1CCC(n2cc(-c3nc(-c4ccccc4)no3)nn2)C1 (centres undefined) 5.44 µM
